Compounds with a hit are over-represented: about 2.9% of the library has one in this group of screens.
ADAM10 inh = human ADAM10 inhibitors, primary screen, biochemical, QFRET, HTS. Disintegrin and metalloproteinase domain-containing protein 10 (Homo sapiens), O14672. recombinant ADAM10, EDANS/DABCYL FRET peptide cleavage, 3 h. inhibition, % at 7 µM. 0.62% of 370,000 active. AID 720582, 2013;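 active means inhibition above a per-campaign cutoff equal to the mean of compounds falling between control-based bounds plus 3 SD, cut at about 20% in these data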
Target sequence (O14672 214-748 limits assumed): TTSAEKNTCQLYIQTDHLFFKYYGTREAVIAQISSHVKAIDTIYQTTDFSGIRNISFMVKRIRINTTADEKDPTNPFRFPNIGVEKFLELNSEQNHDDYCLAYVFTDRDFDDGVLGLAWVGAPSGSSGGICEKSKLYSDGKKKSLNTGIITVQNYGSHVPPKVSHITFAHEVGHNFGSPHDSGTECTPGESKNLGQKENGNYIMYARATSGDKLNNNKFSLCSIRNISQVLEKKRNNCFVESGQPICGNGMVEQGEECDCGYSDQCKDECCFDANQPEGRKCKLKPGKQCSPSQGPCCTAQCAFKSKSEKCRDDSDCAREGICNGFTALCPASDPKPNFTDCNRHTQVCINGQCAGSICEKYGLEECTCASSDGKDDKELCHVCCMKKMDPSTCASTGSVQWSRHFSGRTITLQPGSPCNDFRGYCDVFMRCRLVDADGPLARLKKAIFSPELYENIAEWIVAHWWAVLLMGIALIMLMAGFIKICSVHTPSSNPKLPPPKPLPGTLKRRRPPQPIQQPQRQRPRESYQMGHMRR
PLC-beta3 inh = human PLC-beta3 inhibitors, primary screen, biochemical, fluorescence; Purified PLC-beta3, fluorogenic substrate; inhibition, % at 12.2 µM; 0.18% of 370,000 active; in the data active means inhibition above about 11%
PLC-gamma1 inh = PLC-gamma1 enzyme inhibitors, primary screen, biochemical, fluorescence, purified enzyme; 1-phosphatidylinositol 4,5-bisphosphate phosphodiesterase gamma-1 (Homo sapiens), P19174; fluorogenic substrate; AID 720700, 2013; 0.84% of 370,000 active; inhibition, % at 12.2 µM; in the data active means inhibition above about 9.5%
KLK7 zymogen act = proKLK7 zymogen activators, primary screen, biochemical, fluorescence intensity; Kallikrein-7 (Homo sapiens), P49862; purified proKLK7, EDANS-DABCYL substrate fluorescence; 100% is mature enzyme control, 0% vehicle; activation, % at 7 µM; 0.9% of 370,000 active; AID 652039, 2013;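 active means activation above the mean of all tested compounds plus 3 SD, computed per campaign excluding outliers beyond control limits, cut at about 13% in these data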
ADAM17 inh = ADAM17 inhibitors, primary screen, biochemical, QFRET; Disintegrin and metalloproteinase domain-containing protein 17 (Homo sapiens), P78536; recombinant ADAM17, EDANS/DABCYL FRET peptide cleavage; inhibition, % at 6.95 µM; 0.83% of 370,000 active; AID 720648, 2013;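 active means inhibition above the mean of compounds lying between control limits plus 3 SD, set per campaign, cut at about 8.5% in these data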
KLK7 act conf = proKLK7 zymogen activators, confirmation, biochemical, fluorescence intensity, triplicate; shares compounds with KLK7 zymogen act; purified proKLK7, EDANS-DABCYL substrate fluorescence; scaled: vehicle 0, mature enzyme 100; activation, % at 7 µM; 68% of 3,200 active; AID 686949, 2013;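 active means activation, as change over the incubation, above the mean of all tested compounds plus 3 SD, cut at about 13% in these data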
EDANS-DABCYL int = EDANS-DABCYL substrate optical interference, artefact control for kallikrein-7 zymogen activator project, biochemical, fluorescence intensity, high throughput | shares compounds with KLK7 zymogen act | no enzyme, 4 h; solvent 0%, active enzyme control 100% | activation, % at 7 µM | 80% of 3,200 active | AID 686952, 2013;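 active means activation above the all-compound mean plus 3 SD, ignoring values outside control-based bounds, cut at about 4.8% in these data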;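 further: value is the 4 h activation minus the activation read at time zero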
EDANS interf = optically interferes with EDANS-DABCYL fluorescence, kallikrein-7 activator counter-screen. shares compounds with KLK7 zymogen act. EDANS-DABCYL peptide fluorescence interference, no enzyme. EC50, µM. 20% of 250 active;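 active means compounds that raise the fluorescence signal in this interference counterscreen, with EC50 at or below 10 µM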;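 further: intact quenched peptide substrate alone read at 355 nm excitation and 520 nm emission; signal is fluorescence gain from T0 to T4 after four hours at room temperature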
Large screens that a line does not name were inactive (follow-up assays come after a bar, where shown).

CC1(c2ccccc2)NC(=O)N(CC(=O)Nc2cccc(/C=C/c3ccccn3)c2)C1=O (stereo not given)	none
CCN(CC)CCN1C2=C(C(=O)CC(C)(C)C2)C(c2cccc(F)c2)C2=C1CC(C)(C)CC2=O	KLK7 zymogen act 16.1 | KLK7 act conf inactive | EDANS-DABCYL int inactive
C#CCOc1ccc(C2C3=C(CC(C)(C)CC3=O)N(CC(=O)O)C3=C2C(=O)CC(C)(C)C3)cc1	KLK7 zymogen act 30 | KLK7 act conf 68 | EDANS-DABCYL int 80
Cn1c2ccccc2c2ncn(Cc3ccc(F)cc3)c(=O)c21	none
O=C(COC(=O)COc1ccc(Br)cc1)NCc1ccc2c(c1)OCO2	none
N#Cc1c(-c2ccco2)cc(-c2cccnc2)nc1N	KLK7 zymogen act 20.4 | KLK7 act conf 42.2 | EDANS-DABCYL int 43.4
COc1ccccc1N(CC(=O)N1CCN(c2ccc(F)cc2)CC1)S(=O)(=O)c1ccc(C)cc1	none
COc1c2c(cc3ccc(=O)oc13)CCO2	KLK7 zymogen act 20.2 | KLK7 act conf 27.9 | EDANS-DABCYL int 28.8
Cc1cccn2c(=O)c3cc(C(=O)NCc4cccnc4)c(=N)n(CC4CCCO4)c3nc12 (stereo not given)	KLK7 zymogen act 111 | KLK7 act conf inactive | EDANS-DABCYL int 33
COc1ccc(C2=NN(C(N)=S)C(c3ccco3)C2)cc1 (stereo not given)	none
CNC(=O)c1cc(Nc2nnc(-c3ccc(C)c(S(N)(=O)=O)c3)c3ccccc23)ccc1OC	KLK7 zymogen act 211.6 | KLK7 act conf 223.0 | EDANS-DABCYL int 136.2
COc1cc2ccc(=O)oc2cc1O	KLK7 zymogen act 95.0 | KLK7 act conf 76.7 | EDANS-DABCYL int 83.1
COc1cc2[nH]c(Cl)c([N+](=O)[O-])c2cc1OC	KLK7 zymogen act 58 | KLK7 act conf inactive | EDANS-DABCYL int 5.9
N#Cc1c(-c2cccnc2)cc(-c2ccccc2)nc1N	KLK7 zymogen act 13.2 | KLK7 act conf 14.2 | EDANS-DABCYL int 13.4
CCOC(=O)c1[nH]c2ccc(OC)cc2c1NC(=O)CCN1CCCC(C)C1 (stereo not given)	KLK7 zymogen act 27 | KLK7 act conf inactive | EDANS-DABCYL int inactive
Nc1ccccc1C(=O)Nc1nccs1	KLK7 zymogen act 50.1 | KLK7 act conf 13.9 | EDANS-DABCYL int 15.8
O=C(Nc1cc(Cl)ccc1N1CCOCC1)c1cccnc1	none
c1ccc(-c2nc(N3CCCCC3)nc3ccccc23)cc1	KLK7 zymogen act 22 | KLK7 act conf inactive | EDANS-DABCYL int inactive
COc1cc(OC)c(/C=N/n2c(C)nnc2C)c(OC)c1	KLK7 zymogen act 16.2 | KLK7 act conf inactive | EDANS-DABCYL int inactive
CCNC(=S)NNC(=O)c1cc(Br)cs1	KLK7 zymogen act 13 | KLK7 act conf inactive | EDANS-DABCYL int 6.5
COc1ccc(Cn2c(N)c(C#N)c3nc4ccccc4nc32)cc1	none
CCN(C(=O)CCNC(=O)Cn1cnc2ccccc2c1=O)c1cccc(Cl)c1	none
COCCN1C(=O)c2ccccc2C(C(=O)N2CCN(c3ccccn3)CC2)C1c1ccc(F)cc1 (stereo not given)	none
O=C(CCNS(=O)(=O)c1ccccc1F)N1CCN(Cc2ccccc2)CC1	none
Cc1[nH]n(-c2ccc(Cl)cc2)c(=O)c1C=Nc1ccc(S(=O)(=O)N2CCOCC2)cc1	none
COc1cccc2c1OC[C@@H](CO)[C@H]2N(C)C(=O)Nc1ccc(Cl)cc1Cl	none
CCn1c(SCC(=O)Nc2cccc(C)c2)nc2ccccc2c1=O	none
N=c1c(C(=O)NCC2CCCO2)cc2c(=O)n3ccccc3nc2n1C1CCCCC1 (stereo not given)	KLK7 zymogen act 35.0 | KLK7 act conf inactive | EDANS-DABCYL int inactive
NC(=O)COC(=O)c1ccccc1SCC(=O)NC1CCCCCCC1	none
N#Cc1c(N)n(-c2cccc(O)c2)c2nc3ccccc3nc12	KLK7 zymogen act 117 | KLK7 act conf 42 | EDANS-DABCYL int 47
COc1cc(C(=O)Nc2ccc3nc(N4CCN(C)CC4)cc(C)c3c2)cc(OC)c1OC	none
CCCC(=O)N1CCC1(C)C(=O)Nc1ccc(C)cc1 (stereo not given)	none
C[C@@H]1C[C@H]2[C@@H](Cc3ccccc3)C(=O)N3[C@H](c4ccccc4)[C@H](C)C[C@H]3[C@@H](Cc3ccccc3)C(=O)N2[C@@H]1c1ccccc1	none
O=C1NC(c2cccc(OCc3ccccc3)c2)Nc2ccccc21 (stereo not given)	KLK7 zymogen act 14 | KLK7 act conf inactive | EDANS-DABCYL int inactive
COc1ccc2c3c([nH]c2c1)[C@H]1C[C@H]2[C@H](C[C@@H](O)[C@H](OC)[C@H]2C(=O)O)CN1CC3	KLK7 zymogen act 40 | KLK7 act conf inactive | EDANS-DABCYL int 11
COc1ccc2c3c(n(C(=O)OC(C)(C)C)c2c1)C1CC=C(COC(C)=O)CN1CC3 (stereo not given)	KLK7 zymogen act 18 | KLK7 act conf inactive | EDANS-DABCYL int 9.5
N#Cc1c(-c2ccccc2F)cc(-c2cccnc2)nc1N	none
CCN1C(=O)c2cccc3c(S(=O)(=O)NCc4ccccn4)ccc1c23	KLK7 zymogen act 53 | KLK7 act conf 62 | EDANS-DABCYL int 56
C[C@H](O)[C@@H]1C(=O)N2CCc3c([nH]c4ccccc34)[C@@H]2C[C@@H]1N(C)Cc1ccc2c(c1)OCO2	KLK7 zymogen act 25.8 | KLK7 act conf inactive | EDANS-DABCYL int inactive
CCOc1cc(/C=N/NS(=O)(=O)c2ccccc2)ccc1OS(=O)(=O)c1ccc(C)cc1	none
Cc1c(O)ccc2c(CN3CCN(Cc4ccccc4)CC3)cc(=O)oc12	KLK7 zymogen act 46.0 | KLK7 act conf 78.2 | EDANS-DABCYL int 74.6
COc1ccc(N2CCN(CCC(=O)c3ccc4ccccc4c3)CC2)cc1	KLK7 zymogen act 22 | KLK7 act conf 15 | EDANS-DABCYL int 15
COc1ccc2oc3cc(NCCN(C)C)ccc3c(=O)c2c1	KLK7 zymogen act 66 | KLK7 act conf 80 | EDANS-DABCYL int 79
COc1ccc(NC(=O)Nc2ccc3c(c2)CC(=O)N([C@H](C)CO)C[C@@H](C)[C@H](CN(C)C(=O)Nc2ccccc2)O3)cc1	none
CCCCN(C(=O)c1cc2c(s1)CCCC2)c1c(N)n(CCC)c(=O)[nH]c1=O	none
CN(C)CCNC(=O)c1coc(=O)c(Br)c1	none

Screens as filed in PubChem.
